# Experimental data published in PubChem BioAssay (NCI).
# Compounds without any hit were thinned out: in the full panel of roughly 83,000, 20% have a hit.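 Method: cells in 96-well plates; compound added at one concentration; 48 h incubation; percent growth measured; values under 10 scored active.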 Unmarked numbers belong to inactive results. Calls of active or inactive are those of the source.
# Tested on: MDA-MB-468 breast
# Experiment: NCI-60 one-dose screen, 48 h (100 = growth as untreated, 0 = no growth, -100 = all killed)
# Details: 10 µM unless noted
row,Structure (SMILES),growth
1,COc1ccc(CC(C#N)c2cc3ccccc3[nH]2)cc1 (stereo unspecified),89.6%
2,O=[N+]([O-])c1ccc(-c2nc(Cl)c3c(n2)CCCC3)o1,54.1%
3,N#Cc1c(-c2ccccc2)cc(-c2ccccc2)n(CCCCC(=O)NO)c1=O,20%
4,C#Cc1cccc(Oc2ccc(NC(=O)CCl)cc2)c1,-7.9% [8.25 µM] (active)
5,Cc1ccc(Nc2nc(-c3ccc(F)cc3)c(C#N)c(=O)n2C)cc1,62.1%
6,CC(C)(C)CC(C)(C)c1ccc(OCCSC(=N)N)cc1,-23.9% (active)
7,CCOC(C)=N,117%
8,CC(C)c1ccc(/C=N/Nc2nc3ccccc3s2)cc1,110%
9,CC(=O)c1sc2sc(C(C)=O)c(C)c2c1C,61.4%
10,COc1cc2cc(Oc3ccc(NC(=O)Nc4cc(C(F)(F)F)cc(C(F)(F)F)c4)cc3)c(C)nc2cc1OCCN(C)C,100%
11,C/C(CC(C)C)=N/NC(N)=S,7.03% (active)
12,O=C1C=CC2(O)OC/C(=C\c3ccccc3)C(O)=C2C1=O (stereo unspecified),10.3%
13,Nc1ncnc2c1N=C(c1ccc(Cl)cc1)CC(c1cccc(Nc3ccnc4cc(Cl)ccc34)c1)N2 (stereo unspecified),75%
14,CC(C)C(C)(C)c1ccc(O)cc1,91.1%
15,Cc1c(C(=O)O[C@H]2[C@@H]3[C@H](C)CC[C@H]3[C@]3(C)O[C@@]2(C2CCCCC2)C[C@H]3OC(=O)CO)ccc2ccccc12,22.5%
16,Cc1nn(-c2nc3ccccc3[nH]2)c2c1C(c1ccc(OCc3ccc(F)cc3)cc1)CC(=O)N2 (stereo unspecified),65.3%
